From PubChem BioAssay (NCATS) come the findings set out here.

For experiment [1], the target named is Lysosomal acid glucosylceramidase (Homo sapiens) (UniProt P04062). The experiment is described as follows: Glucocerebrosidase-p2 (AID 348; in the data active means potency below about 10 µM; further: potency means the concentration at half of the fitted maximal effect). The note with it: purified GBA, blue fluorogenic substrate, 40 min. In short, it runs like this: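 Compounds titrated from 0.6 nM upwards against 0.2 nM enzyme in pH 5.9 citric acid/KH2PO4, taurocholate, tween-20; blue fluorogenic substrate 80 uM, 40 min room temperature, stopped and read Ex 365/Em 440 for AC50.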
Sequence of Lysosomal acid glucosylceramidase (Homo sapiens) (P04062 whole entry, looked up): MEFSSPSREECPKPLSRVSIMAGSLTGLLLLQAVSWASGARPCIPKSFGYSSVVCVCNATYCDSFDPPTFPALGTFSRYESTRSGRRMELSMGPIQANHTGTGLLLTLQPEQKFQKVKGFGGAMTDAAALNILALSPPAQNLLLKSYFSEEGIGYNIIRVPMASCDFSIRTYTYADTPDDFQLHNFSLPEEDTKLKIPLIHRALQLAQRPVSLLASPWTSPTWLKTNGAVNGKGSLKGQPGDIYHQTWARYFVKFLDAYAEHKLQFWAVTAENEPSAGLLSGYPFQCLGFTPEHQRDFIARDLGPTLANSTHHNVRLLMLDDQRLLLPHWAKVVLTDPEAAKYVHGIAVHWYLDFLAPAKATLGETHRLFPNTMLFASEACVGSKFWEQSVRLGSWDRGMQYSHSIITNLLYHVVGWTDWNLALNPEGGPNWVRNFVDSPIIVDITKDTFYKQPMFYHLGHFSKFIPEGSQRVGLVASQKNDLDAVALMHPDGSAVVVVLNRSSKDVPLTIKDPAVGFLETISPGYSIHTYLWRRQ

The nature of experiment [2]: AP1 Signaling Pathway (AID 357; active means well fitted curve in either direction with a large enough effect, not every such curve was filed as active; further: on the % scale 0 is the no-effect control and ±100 the full control effect). The note with it: ME-180 AP-1-bla reporter, EGF-induced, beta-lactamase ratio, 5 h; at 7.69 µM (top of the series) unless noted. In short, it runs like this: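 AP-1-bla ME-180 cells, Opti-MEM + 0.5% dialyzed FBS, plated overnight 37 °C. Cpd titration + EC50 EGF, 5 h 37 °C. CCF4 2.5 h RT; ex 405, em 460/530 ratio → %activity, AC50.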
Experiment [3] in a line: NFAT Signaling Pathway (AID 444; active means well fitted curve in either direction with a large enough effect, not every such curve was filed as active;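 further: carbachol stimulus at about its EC50 of 1 µM final; on the % scale 0 is the no-effect control and ±100 the full control effect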). The note with it: Jurkat NFAT-bla M1, carbachol, beta-lactamase ratio, 5 h; at 7.69 µM (top of the series) unless noted. In short, it runs like this: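 Jurkat cells carrying an NFAT-driven β-lactamase reporter and co-transfected muscarinic M1 receptor were treated with compound plus carbachol (1 uM final, an EC50 level) for 5 h at 37 °C. CCF4 loading followed for 1 h at RT; 460/530 nm ratio gave %activity.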

The nature of experiment [4]: Stat Signaling Pathway (AID 446; active means well fitted curve in either direction with a large enough effect, not every such curve was filed as active;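 further: ME-180 cervical cancer cells given 40 pM IL-6 alongside compound; SIE-controlled beta-lactamase reporter measured as 460/530 nm FRET emission ratio; on the % scale 0 is the no-effect control and ±100 the full control effect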). The note with it: ME-180 (cervical carcinoma) SIE beta-lactamase reporter, IL-6 stimulated, 5 h; at 7.69 µM (top of the series) unless noted. The method, boiled down:
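ME-180 SIE-bla cells; overnight plating; cpd + IL-6 40 pM, 5 h, 37 C; LiveBLAzer 2.5 h RT; 460/530 nm emission ratio. Normalized to 300 pM IL-6 and 125 nM JAK inhibitor controls.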

For experiment [5], the target named is Glucocorticoid receptor (Homo sapiens) (UniProt P04150). Kind of experiment: GR-GFP Redistribution (AID 450;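 active means compounds whose dose series gives a full or clear partial fitted curve of increased nuclear translocation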; further: potency means the concentration at half of the fitted maximal effect). Particulars: U2OS GR-GFP nuclear translocation, laser cytometry, 2 h.
Sequence of Glucocorticoid receptor (Homo sapiens) (P04150 whole entry, looked up): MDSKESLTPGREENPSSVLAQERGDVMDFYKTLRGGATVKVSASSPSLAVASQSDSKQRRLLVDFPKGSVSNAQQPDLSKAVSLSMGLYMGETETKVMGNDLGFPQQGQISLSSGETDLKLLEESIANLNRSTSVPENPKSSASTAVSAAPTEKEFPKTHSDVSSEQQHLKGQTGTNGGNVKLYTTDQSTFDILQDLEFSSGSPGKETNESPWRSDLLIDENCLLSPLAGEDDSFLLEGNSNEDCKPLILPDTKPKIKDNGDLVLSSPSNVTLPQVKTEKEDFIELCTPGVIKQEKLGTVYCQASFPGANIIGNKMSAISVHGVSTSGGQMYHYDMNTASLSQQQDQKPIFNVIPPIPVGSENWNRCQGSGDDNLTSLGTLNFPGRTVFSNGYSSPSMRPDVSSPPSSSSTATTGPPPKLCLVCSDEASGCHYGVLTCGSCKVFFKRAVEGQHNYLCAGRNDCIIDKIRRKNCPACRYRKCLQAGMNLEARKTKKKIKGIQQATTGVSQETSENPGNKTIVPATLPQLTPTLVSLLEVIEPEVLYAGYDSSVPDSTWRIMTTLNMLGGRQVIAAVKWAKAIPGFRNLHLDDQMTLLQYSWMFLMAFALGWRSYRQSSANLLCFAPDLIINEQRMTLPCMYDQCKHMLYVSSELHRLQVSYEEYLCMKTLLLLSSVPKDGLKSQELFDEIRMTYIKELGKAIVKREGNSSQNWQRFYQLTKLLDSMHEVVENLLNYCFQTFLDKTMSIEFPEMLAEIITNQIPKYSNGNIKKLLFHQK
For experiment [6] the target is unchanged. Kind of experiment: GR-EFC Redistribution (AID 451; calls by dose curve; further: potency means the concentration at half of the fitted maximal effect). Particulars: CHO-K1 GR-EFC translocation, beta-gal luminescence, 2 h. The method, boiled down:
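CHO-K1 cells stably expressing nuclear-localized β-gal enzyme acceptor and GR fused C-terminally to the enzyme donor fragment; ligand-driven nuclear translocation restores β-gal by complementation. Compounds titrated up to 46 uM final, 2 h at 37 °C; luminescence read.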

For experiment [7], the target named is Mitogen-activated protein kinase 10 (Mus musculus) (UniProt Q61831). Kind of experiment: JNK3 AlphaScreen Assay (AID 530; active means well fitted curve in either direction with a large enough effect, not every such curve was filed as active;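 further: kinase came from lysate of stimulated human HepG2 cells; signal reports phosphorylation of biotinylated GST-cJun 1-79 at Ser73 with 10 µM ATP; on the % scale 0 is the no-effect control and ±100 the full control effect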). The note with it: JNK3 lysate, c-Jun phosphorylation; series mostly up to 57.1 µM. In short, it runs like this: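 Inhibitors reduce antibody binding to phosphorylated biotin-cJun, lowering AlphaScreen luminescence. Lysates from HepG2 cells pre-activated by IL-1beta plus TNF-alpha supplied JNK3; compounds were titrated.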

Experiment [8] deals with 3',5'-cyclic-AMP phosphodiesterase 4B (Homo sapiens) (UniProt Q07343). The experiment is described as follows: qHTS Assay for Inhibitors of PDE-IV (AID 607; active means well fitted activation curve with a large enough effect in the main read-out, with a control signal flat, not every such curve was filed as active; further: % of control where 0% means no effect). Particulars: HEK293 ACTOne CNG channel cells, membrane potential fluorescence; series mostly up to 22.9 µM. The method, boiled down:
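ACTOne HEK293 cells carry a modified cAMP-gated CNG channel and express endogenous PDE4; plated 1000 cells/well, compounds up to 22.9 uM final. Membrane-potential dye fluorescence (ex 535/em 590) was read; parental cells received 10 uM forskolin + 100 uM RO 20-1724.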

Experiment [9] is described as follows: qHTS Assay for Lipid Storage Modulators (AID 1519; calls by dose curve). The note with it: Drosophila S3 cells, BODIPY lipid droplet/cell ratio, laser cytometry, cells loaded with oleic acid; for activity change, negative = inhibition: at 57.5 µM (top of the series). In short, it runs like this:
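Cells seeded at 5,000 per well were treated with compounds over a concentration series and loaded with oleic acid (400 uM, as added). Lipid droplet fluorescence (488 nm excitation, 500-530 nm channel) was read by laser-scanning cytometry and normalized to 20 uM Triacsin C.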

The nature of experiment [10]: Counterscreen qHTS for small molecule stabilizers of the endoplasmic reticulum resident proteome: GLuc-NoTag assay (AID 1508627).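 Further: 0% = thapsigargin alone and -100% = DMSO vehicle control.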 The note with it: Gaussia luciferase NoTag secretion counterscreen, luminescence, thapsigargin 100 nM for final 4 h; series mostly up to 76.4 µM. The method, boiled down:
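SH-SY5Y cells stably expressing constitutively secreted GLuc (no SERCaMP tag) were pre-incubated 5 h, treated with compound for 19 h, then 100 nM thapsigargin for 4 h at 37C; medium GLuc read by coelenterazine luminescence.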

The nature of experiment [11]: Cell Viability qHTS for small molecule stabilizers of the endoplasmic reticulum resident proteome (AID 1508629). Particulars: cell viability counter-screen, 100 nM thapsigargin for final 4 h.
The target in experiment [12] is Cytochrome P450 1A2 (Homo sapiens) (UniProt P05177). Kind of experiment: p450-cyp1a2 (AID 410; calls by dose curve; further: potency means the concentration at half of the fitted maximal effect). The note with it: recombinant CYP1A2, luciferin-ME demethylation, luminescence; series mostly up to 57 µM. The method, boiled down:
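Luminescent readout of luciferin formed from Luciferin-ME by human CYP1A2; data normalized against complete inhibition by 57 uM furafylline. Enzyme 20nM, substrate 100uM at Km, 100mM KPO4 buffer, 60 min reaction at room temperature.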

Experiment [13] addresses Cytochrome P450 3A4 (Homo sapiens) (UniProt P08684). Kind of experiment: qHTS Assay for Inhibitors and Substrates of Cytochrome P450 3A4 (AID 884). Further: potency means the concentration at half of the fitted maximal effect; nearly all actives have a fitted effect of over 50% in size. The note with it: recombinant CYP3A4, Luciferin-PPXE luminescence; series mostly up to 57.1 µM. The method, boiled down:
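20 nM human CYP3A4 with 25 uM Luciferin-PPXE (at KM) in 200 mM KPO4, preincubated 10 min with compound; NADPH regeneration started a 60 min RT reaction. Luciferin detected by luminescence, normalized to 57 uM ketoconazole as full inhibition.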

The target is the same in experiment [14]. The experiment is described as follows: qHTS Assay for Activators of Cytochrome P450 3A4 (AID 885). Further: nearly all actives have a fitted effect of over 65% in size. The note with it: recombinant CYP3A4, Luciferin-PPXE luminescence, 60 min; series mostly up to 57.1 µM. In short, it runs like this: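 20nM CYP3A4 + 25uM Luciferin-PPXE (=KM), 200mM KPO4; cpd 10 min RT; NADPH regen, 60 min RT; stop w/ detection buffer, 20 min; luminescence. Normalized to 57 uM ketoconazole.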

For experiment [15], the target named is Dual specificity protein kinase CLK4 (Homo sapiens) (UniProt Q9HAZ1). Kind of experiment: qHTS Assay for Inhibitors of CDC-like Kinase 4 (Kinase-Glo Assay) (AID 1770). Further: on the % scale 0 is the no-effect control and ±100 the full control effect; nearly all actives have a fitted effect of over 65% in size. Particulars: recombinant Clk4, Kinase-Glo ATP depletion luminescence; series mostly up to 66.7 µM. In short, it runs like this:
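Recombinant human Clk4 (25 nM) phosphorylated RS repeat peptide (100 uM) with 1 uM ATP in Tris pH 7.5/MgCl2/EGTA/DTT/Triton buffer for 4.5 h at room temperature. Residual ATP was quantified by Kinase-Glo luciferase luminescence.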

The target is the same in experiment [16]. The experiment is described as follows: qHTS Assay for Inhibitors of CDC-like Kinase 4 (ADP-Glo Assay) (AID 1771). Further: on the % scale 0 is the no-effect control and ±100 the full control effect; nearly all actives have a fitted effect of over 70% in size. The note with it: recombinant CLK4, ADP-Glo luminescence; series mostly up to 80 µM. In short, it runs like this: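 Luminescence from ADP-Glo reports ADP produced by 25 nM Clk4 acting on 100 uM RS repeat peptide with 1 uM ATP over 1 hr at room temperature; residual ATP is depleted before ADP is converted to ATP for detection.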

Experiment [17] has the same target. The experiment is described as follows: qHTS Assay for Inhibitors of CDC-like Kinase 4 (ADP-FP Assay) (AID 1795). Further: on the % scale 0 is the no-effect control and ±100 the full control effect; nearly all actives have a fitted effect of over 60% in size. The note with it: Transcreener ADP fluorescence polarization; series mostly up to 50 µM. The method, boiled down: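 Recombinant human Clk4 (6.25 nM) phosphorylated RS repeat peptide (100 uM) with 1 uM ATP in Tris pH 7.5/MgCl2/EGTA/DTT/Triton buffer for one hour. ADP was quantified by Transcreener competitive fluorescence polarization against an ADP calibration curve.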

The target in experiment [18] is Ubiquitin carboxyl-terminal hydrolase 1 (Homo sapiens) (UniProt O94782). Kind of experiment: Inhibitors of USP1/UAF1: Pilot qHTS (AID 504865).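 Further: rhodamine fluorescence freed from ubiquitin-rhodamine substrate followed over time; top concentration of the series differs between compounds; on the % scale 0 is the no-effect control and ±100 the full control effect; nearly all actives have a fitted effect of over 35% in size.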 The note with it: purified USP1/UAF1, Ub-rhodamine cleavage fluorescence; series mostly up to 54.9 µM. In short, it runs like this: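 USP1/UAF1 complex (1nM) preincubated with compound 15 min at room temperature, then Ub-Rho substrate (150nM final) added. Fluorescence read kinetically at 480/540 nm, 6 reads every 60 seconds. Buffer: 50mM HEPES pH 7.8, 0.5mM EDTA, 0.1 mg/ml BSA, 1mM TCEP, 0.01% Tween-20.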
Sequence of Ubiquitin carboxyl-terminal hydrolase 1 (Homo sapiens) (O94782 whole entry, looked up): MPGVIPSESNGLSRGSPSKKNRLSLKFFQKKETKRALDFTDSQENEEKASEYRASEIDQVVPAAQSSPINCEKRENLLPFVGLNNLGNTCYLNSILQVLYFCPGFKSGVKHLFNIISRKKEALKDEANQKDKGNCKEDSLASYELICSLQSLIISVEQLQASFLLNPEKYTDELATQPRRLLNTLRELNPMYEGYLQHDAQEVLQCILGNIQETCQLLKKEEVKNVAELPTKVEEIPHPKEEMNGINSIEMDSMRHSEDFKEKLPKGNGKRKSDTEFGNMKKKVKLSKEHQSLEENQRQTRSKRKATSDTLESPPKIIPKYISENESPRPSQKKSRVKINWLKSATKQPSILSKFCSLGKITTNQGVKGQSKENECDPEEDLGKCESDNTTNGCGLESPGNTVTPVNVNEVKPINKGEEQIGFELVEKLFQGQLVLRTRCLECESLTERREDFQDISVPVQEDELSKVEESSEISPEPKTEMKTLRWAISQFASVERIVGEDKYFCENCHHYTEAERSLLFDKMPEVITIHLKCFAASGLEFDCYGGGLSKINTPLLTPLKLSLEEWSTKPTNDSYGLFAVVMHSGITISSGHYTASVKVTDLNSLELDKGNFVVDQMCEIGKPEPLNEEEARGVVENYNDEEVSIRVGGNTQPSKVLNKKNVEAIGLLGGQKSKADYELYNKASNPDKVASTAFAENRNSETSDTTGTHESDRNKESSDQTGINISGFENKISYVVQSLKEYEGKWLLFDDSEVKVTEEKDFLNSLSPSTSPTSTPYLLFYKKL

Experiment [19] in a line: Confirmatory qHTS for small molecule stabilizers of the endoplasmic reticulum resident proteome: Secreted ER Calcium Modulated Protein (SERCaMP) assay (AID 1508628). Further: potency means the concentration at half of the fitted maximal effect; nearly all actives have a fitted effect of over 40% in size. The note with it: SERCaMP secreted luciferase ER calcium/proteostasis reporter; series mostly up to 76.3 µM. In short, it runs like this: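 SH-SY5Y cells stably expressing GLuc-SERCaMP, treated 16 h with compound (primary 1.53, 7.67, 38.3 uM; confirmation 11 concentrations, up to 76.6 uM), then 100 nM thapsigargin for 4 h. Secreted Gaussia luciferase in medium read by coelenterazine luminescence.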

Where [20] appears, read: measured here: cell count channel max response.
Setting [21] is: measured here: lipid channel max response.

Results filed as inconclusive are left out. Calls of active or inactive are those of the source. Unless noted, the call rests on the fitted dose curve; in most records, active means well fitted curve in the direction sought with a large enough effect; inconclusive means small, poorly fitted or top-dose-only effect, or another doubt; inactive means no such curve, though single readings can be large; an effect the other way counts as inactive or inconclusive.

Sequence of Dual specificity protein kinase CLK4 (Homo sapiens) (Q9HAZ1 whole entry, looked up): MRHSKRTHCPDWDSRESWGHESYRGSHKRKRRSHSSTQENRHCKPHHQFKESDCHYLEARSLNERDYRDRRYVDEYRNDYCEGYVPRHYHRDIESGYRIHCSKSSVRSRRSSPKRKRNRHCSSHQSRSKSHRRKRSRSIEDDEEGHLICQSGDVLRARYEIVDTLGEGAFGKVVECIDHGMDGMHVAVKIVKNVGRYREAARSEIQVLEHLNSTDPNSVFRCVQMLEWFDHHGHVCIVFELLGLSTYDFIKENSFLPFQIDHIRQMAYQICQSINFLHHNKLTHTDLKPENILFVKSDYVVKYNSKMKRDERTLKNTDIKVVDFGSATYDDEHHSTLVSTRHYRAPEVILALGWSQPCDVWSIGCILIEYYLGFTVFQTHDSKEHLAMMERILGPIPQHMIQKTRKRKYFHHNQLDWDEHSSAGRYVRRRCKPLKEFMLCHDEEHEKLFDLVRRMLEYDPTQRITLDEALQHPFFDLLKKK
Sequence of 3',5'-cyclic-AMP phosphodiesterase 4B (Homo sapiens) (Q07343 whole entry, looked up): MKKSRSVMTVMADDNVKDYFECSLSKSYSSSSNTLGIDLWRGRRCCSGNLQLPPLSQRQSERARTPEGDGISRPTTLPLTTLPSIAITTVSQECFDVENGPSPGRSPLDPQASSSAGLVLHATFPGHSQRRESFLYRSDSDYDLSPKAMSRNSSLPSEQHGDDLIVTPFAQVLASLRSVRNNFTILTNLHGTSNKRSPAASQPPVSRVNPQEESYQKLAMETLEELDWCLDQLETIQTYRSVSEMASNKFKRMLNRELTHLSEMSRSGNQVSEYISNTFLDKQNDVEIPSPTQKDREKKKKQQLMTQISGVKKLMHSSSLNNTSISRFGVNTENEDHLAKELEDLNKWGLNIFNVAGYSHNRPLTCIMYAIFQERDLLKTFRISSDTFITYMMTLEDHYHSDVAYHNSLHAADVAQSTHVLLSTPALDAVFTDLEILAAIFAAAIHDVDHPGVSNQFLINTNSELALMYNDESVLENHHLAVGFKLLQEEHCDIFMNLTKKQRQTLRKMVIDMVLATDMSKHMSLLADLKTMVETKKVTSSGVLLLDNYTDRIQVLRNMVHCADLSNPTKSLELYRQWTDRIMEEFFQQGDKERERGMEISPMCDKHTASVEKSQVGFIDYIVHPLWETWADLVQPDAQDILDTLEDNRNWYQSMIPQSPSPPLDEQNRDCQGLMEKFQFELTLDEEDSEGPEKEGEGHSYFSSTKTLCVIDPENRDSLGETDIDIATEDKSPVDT
Sequence of Cytochrome P450 3A4 (Homo sapiens) (P08684 whole entry, looked up): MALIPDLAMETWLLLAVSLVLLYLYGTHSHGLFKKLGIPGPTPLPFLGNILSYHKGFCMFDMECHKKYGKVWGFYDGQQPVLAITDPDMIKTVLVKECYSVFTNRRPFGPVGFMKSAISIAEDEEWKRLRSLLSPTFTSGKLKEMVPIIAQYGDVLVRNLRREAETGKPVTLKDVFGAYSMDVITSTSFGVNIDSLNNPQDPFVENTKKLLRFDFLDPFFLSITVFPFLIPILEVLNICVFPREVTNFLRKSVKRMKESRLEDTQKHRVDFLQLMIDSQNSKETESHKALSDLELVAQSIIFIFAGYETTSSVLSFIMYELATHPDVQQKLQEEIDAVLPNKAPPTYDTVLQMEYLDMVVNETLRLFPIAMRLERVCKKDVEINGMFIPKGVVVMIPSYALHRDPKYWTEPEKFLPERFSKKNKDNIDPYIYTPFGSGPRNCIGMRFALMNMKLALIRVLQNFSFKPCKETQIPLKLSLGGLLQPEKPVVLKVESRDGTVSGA
Sequence of Cytochrome P450 1A2 (Homo sapiens) (P05177 whole entry, looked up): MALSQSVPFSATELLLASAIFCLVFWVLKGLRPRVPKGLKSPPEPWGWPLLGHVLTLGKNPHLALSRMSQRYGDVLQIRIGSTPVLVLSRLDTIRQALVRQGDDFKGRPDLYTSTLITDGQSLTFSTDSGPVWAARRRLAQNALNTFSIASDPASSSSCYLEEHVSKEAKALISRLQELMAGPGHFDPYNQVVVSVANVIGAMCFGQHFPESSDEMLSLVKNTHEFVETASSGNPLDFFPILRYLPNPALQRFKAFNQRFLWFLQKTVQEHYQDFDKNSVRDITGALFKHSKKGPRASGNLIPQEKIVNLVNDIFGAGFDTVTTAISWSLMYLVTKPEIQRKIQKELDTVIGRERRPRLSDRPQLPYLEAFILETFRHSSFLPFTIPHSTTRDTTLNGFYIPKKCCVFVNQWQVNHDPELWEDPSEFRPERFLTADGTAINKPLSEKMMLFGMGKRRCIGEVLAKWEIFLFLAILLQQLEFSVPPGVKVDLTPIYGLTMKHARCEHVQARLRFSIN

With `COCCn1c(=O)c(CCc2ccccc2)nc2cnc(N3CCN(C)CC3)nc21`, the Potency in experiment [1] is > 11.4 µM (inactive); in [5], > 9.22 µM (inactive); in experiment [6], > 46 µM (inactive). The activity change, negative = inhibition was 2.87% (inactive) in [2], -7.4% (inactive) in experiment [3] and 5.96% (inactive) in [9]. In experiment [4], the activity, negative = inhibition is -8.57% (inactive). Besides, the molecule was called inactive in [7]. In addition, the Potency result in [8] and in experiment [10] was “inactive” throughout. Also, the figures for the max response in [9] (setting [20]), in experiment [9] (setting [21]) and in [11] were -2.68%, 4.85% and 0.276% (inactive), respectively.
With `O=c1cnc2cnc(N3CCNCC3)nc2n1Cc1ccc(F)cc1`, the Potency in experiment [1] was > 11.4 µM (inactive); in experiment [12], 15.8 µM (active); in experiment [5] it was > 9.22 µM (inactive); in experiment [6] it was > 46 µM (inactive); in experiment [13], 7.94 µM (active). Also, the activity change, negative = inhibition in experiment [2] was -15.8% (inactive); in experiment [9], 7.02% (inactive). The activity, negative = inhibition in experiment [4] was -2.57% (inactive). In addition, the outcome in [7] was inactive. The Potency result in experiment [8], in [14], in [15], in experiment [16], in experiment [17] and in experiment [18] was “inactive” each time. Moreover, the Potency result in [10] was “inactive”. Moreover, the max response was determined as 22.7% in experiment [9] (setting [20]) and 28.6% in experiment [9] (setting [21]).
Turning to `Cc1nc2cnc(N3CCNCC3)nc2n(CCc2ccccc2)c1=O`, the Potency in [1] was > 11.4 µM (inactive); in experiment [5], > 9.22 µM (inactive); in [6], > 46 µM (inactive); in experiment [19] it was 31.6 µM (active). Moreover, the activity change, negative = inhibition in experiment [2] is -1.97% (inactive); in experiment [3] it was -13.2% (inactive). In addition, in experiment [4], the activity, negative = inhibition was -13.8% (inactive). Also, the result in [7] was inactive. For the same molecule, the Potency entry in experiment [8], in experiment [15], in [16], in experiment [17], in [18] and in [10] was “inactive” in each case.
On to `COCCn1c(=O)c(-c2ccc(Cl)cc2)nc2cnc(OCc3ccccc3)nc21`, for which the Potency was > 11.4 µM (inactive) in [1], > 9.22 µM (inactive) in experiment [5] and > 46 µM (inactive) in experiment [6]. Besides, the activity change, negative = inhibition in experiment [2] was -14.1% (inactive); in experiment [3] it was 1.06% (inactive); in experiment [9], -8.74% (inactive). Moreover, the activity, negative = inhibition in experiment [4] was -2.08% (inactive). For the same molecule, the outcome in experiment [7] was inactive. The max response in [9] (setting [20]) was -2.09%; in [9] (setting [21]), -15.5%. Moreover, the Potency result in [15], in [16], in [17], in experiment [18] and in experiment [10] was “inactive” in each case.
